The full ranking holds about 33,000 sequences; the median of “E-score (-0.5 to 0.5)” is about -0.012, and the highest 2% start at about 0.29. The sample as a whole holds a higher share of the highest values than the screen did.
target: T1, Ybr033w (UniProt P38073); assay: PBM E-score (8-mer binding enrichment) (E-score (-0.5 to 0.5)); higher = stronger / more preferred TF binding; conditions: protein concentration: 200 nM; construct: GST-full length
T1 sequence: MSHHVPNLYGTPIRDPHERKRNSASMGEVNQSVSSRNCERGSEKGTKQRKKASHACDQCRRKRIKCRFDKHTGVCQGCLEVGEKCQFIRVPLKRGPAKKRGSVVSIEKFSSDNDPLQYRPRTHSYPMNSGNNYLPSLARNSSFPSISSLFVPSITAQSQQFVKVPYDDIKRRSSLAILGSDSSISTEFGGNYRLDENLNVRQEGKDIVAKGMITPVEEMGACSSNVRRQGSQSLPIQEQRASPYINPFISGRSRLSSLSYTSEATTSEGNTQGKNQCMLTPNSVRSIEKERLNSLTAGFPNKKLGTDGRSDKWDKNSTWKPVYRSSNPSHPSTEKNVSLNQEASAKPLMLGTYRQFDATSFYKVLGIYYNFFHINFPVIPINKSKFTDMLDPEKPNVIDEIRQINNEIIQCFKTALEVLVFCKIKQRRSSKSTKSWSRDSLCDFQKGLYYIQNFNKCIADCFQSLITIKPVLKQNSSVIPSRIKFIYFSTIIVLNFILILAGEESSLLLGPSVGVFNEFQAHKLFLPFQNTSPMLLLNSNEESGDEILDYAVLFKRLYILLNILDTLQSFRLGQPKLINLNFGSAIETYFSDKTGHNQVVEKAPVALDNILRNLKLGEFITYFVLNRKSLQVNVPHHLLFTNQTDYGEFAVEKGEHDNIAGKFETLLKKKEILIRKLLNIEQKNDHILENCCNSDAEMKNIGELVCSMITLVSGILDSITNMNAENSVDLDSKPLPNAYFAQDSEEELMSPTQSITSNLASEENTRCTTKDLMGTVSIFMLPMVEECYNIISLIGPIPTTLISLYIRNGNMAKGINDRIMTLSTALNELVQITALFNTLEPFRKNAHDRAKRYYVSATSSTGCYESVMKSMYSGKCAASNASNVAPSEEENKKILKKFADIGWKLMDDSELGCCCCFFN
In short: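 Masliner-normalised scans of fluorescent anti-GST signal were the basis for scoring. That signal came from GST-tagged yeast transcription factors applied at about 100-200 nM to double-stranded universal all-10-mer Agilent arrays on fresh or once-stripped slides. Each ungapped eight-base word, pooled with its reverse complement, received an E-score from the Universal PBM Analysis Suite.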

Sequence	PBM E-score
TAAAGGAA	0.162
AGTTGGAG	-0.0321
CATTATCC	0.224
GTAAAATA	0.269
GAAAAATA	0.397
AAGTGAAT	0.239
CGTTAATC	0.248
ATTATGTG	0.11
CTTCCGGA	0.274
CTGGTCCA	-0.17
GAATATGA	0.203
ATGACAAC	0.111
ACAATAAC	0.246
AAACTTCG	0.0988
GAGTAATA	0.334
TTCAAGAA	0.296
ATGGAATC	0.198
GTAATTAC	0.218
ATAGATTG	0.107
CCTCCAGG	-0.322
AGGATCAG	-0.166
AGATTTCC	0.135
TCTTGAAA	0.319
AATATATT	0.411
AAATTATA	0.215
AATAATGG	0.162

Sequence	PBM E-score
CTGCAAAA	0.022
ACACTCAC	0.0907
ATTATATA	0.297
ATACGTGC	-0.058
GTGGCTAA	0.0232
CGAGGGAA	-0.0841
GACACATC	-0.11
ATCCATAG	-0.0877
CTAATATA	0.297
CTTTATTC	0.192
ACTATTAG	0.111
CAGGAACG	-0.0646
GATGTTCC	0.412
AAAAAATC	0.248
CAAGATTA	0.185
CCTAGCCG	-0.157
GTATGATA	0.234
AAGGAAAT	0.185
GATAATCA	0.236
CCGCGCGG	0.104
ATTAGATG	0.329
AATTAACT	0.219
CAAAATTA	0.182
CGGGATTC	-0.0497
AGAACGTA	0.0159
CCAAAACA	-0.026

Sequence	PBM E-score
ATTAATAA	0.302
ATCATGAC	0.0647
GGTGGTAC	-0.231
ACGTTCTA	-0.0975
ATTGCCAA	-0.00029
CTAGAGAC	-0.0751
ACCAGAGA	0.0781
AATATTTA	0.318
ACGGAAAG	0.0247
GGGAATAC	-0.0369
AAAATAGT	0.225
ATGCGGCA	-0.0591
AGGTCAGG	-0.233
GAGAGATC	-0.00339
ACTAATTC	0.221
CTCACGGC	-0.261
CATACCCG	-0.165
AAAATACG	0.171
CTGGATTA	0.309
AAATATTG	0.274
AATTAAGC	0.169
AATCAATA	0.334
CGAAGCGA	-0.0591
AACTACCG	0.0353
AGAAATCC	0.0392
GCATTAAA	0.147

Sequence	PBM E-score
AGCAGTCC	-0.182
ATTCCGGA	0.387
ATAGCGCA	0.0412
AATTGATA	0.255
GGATGAAC	0.292
CGCCAGAG	-0.045
AGCATAAA	0.141
GAGCCAAA	-0.113
TTCCGGAA	0.316
AGTACCGG	-0.182
AATGTGAT	0.15
AACTACTG	0.126
CACAATCG	0.0764
AATTCTCC	0.293
AGTTTATG	0.2
ACCTTTTG	-0.0505
CCTAAATA	0.118
ATAAATAG	0.254
ATAATACG	0.187
CCACTTGC	-0.0925
CCAATCAA	0.075
TCCATCAA	0.312
CACTTTTC	0.255
ACGGGAAT	0.0676
GAATATTC	0.344
AATTGATC	0.354

Sequence	PBM E-score
AAGAAAAA	0.258
CTGTAGGA	0.0305
ATAAATTA	0.375
AACAAAAT	0.291
AAAATCAA	0.221
AGTGGTTC	0.00899
TATTAAGA	0.168
TATATAAA	0.282
AAACCAAT	0.272
ATTATTTC	0.332
GAAGATGC	-0.106
CATATACC	-0.165
ACGGAAAC	-0.12
ACTGCAGC	-0.136
AAACTTAC	0.168
GTAATATA	0.299
AAAGCTCT	-0.262
ACATCGCT	-0.101
AATAATAT	0.388
AGAGTAAT	0.313
CTTAATTC	0.257
AACATTTC	0.272
CACACTAA	0.299
GAGAAAAA	0.155
GAAAATAA	0.304
AAATTGTC	0.192

Sequence	PBM E-score
AACAAACG	0.183
GGATTAAC	0.441
GAATACTA	0.204
CGTTCTAG	-0.0499
AGATTATC	0.301
CTAATTAC	0.131
AAAGGAAA	0.303
AATCCGCA	0.119
AGGGAACA	0.249
ATTATATC	0.256
CACTGTTC	-0.00287
GTTCAGCA	-0.0295
CGGAACCA	0.141
ATTCTCCG	0.305
AATTAGCG	0.161
GGCTCCAC	-0.267
ATACTGAG	0.267
AAGCCCTA	-0.124
AAAATCCA	0.339
ACTTATAG	0.0878
ACGACTCC	0.0443
ATCTTTTA	0.236
AATATAAG	0.295
GTGATTTA	0.295
ATTAATGA	0.354
GTTGTCCA	0.00858

Sequence	PBM E-score
AAATTAAA	0.339
GAAAATTC	0.285
GAGTTTTA	0.146
GAAATTCA	0.228
AAAATTAT	0.358
GGTGGCCA	-0.292
GGCTTCGA	-0.138
CGTATAAA	0.291
CTAATTCC	0.0934
ATTTAGTA	0.376
TGGAGAAA	0.133
ATAAAATG	0.219
ACTAACGG	-0.0153
CATATAAG	0.114
TATCACAA	0.18
ATTAATTA	0.387
CATAGCTC	-0.153
CCTGCACG	-0.159
GTTGAGTA	0.127
ATAATTAC	0.353

Reference: the supplement of paper PMC3334620
